IL-1B inflam inh = inflammasome signaling inhibition, IL-1 beta readout | THP-1 LPS/ATP IL-1B secretion, AlphaLISA, 16 h; stronger effect = lower value | activity change, % at 57.5 µM | hit rate 4.7% among 360,000 | AID 743279; in the data active means activity change below about -50%; inconclusive means mostly about -30% to -49%
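THP-1 cells pretreated 1 hr with compounds (up to 57.5 uM final), then stimulated with LPS (250 ng/mL final) plus ATP (1.25 mM final); secreted IL-1B measured by AlphaLISA after 16 hr, decreased signal indicating inhibition.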
DT40 TDP1 CPT = growth inhibition of DT40 Tdp1-/-;hTDP1 cells with camptothecin (screen for TDP1 inhibitors) | chicken DT40 Tdp1-/-;hTDP1 cells + 20 nM CPT, ATP luminescence, 48 h | Potency, µM (highest dose often 46.2 µM), usual class: inhibitors | hit rate 12% among 420,000; further: nearly all actives have a fitted effect of over 55% in size
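Cell growth measured by CellTiter-Glo luminescence after a minimum 48 h, 37 C compound exposure with 20 nM CPT in Tdp1-knockout DT40 cells stably expressing hTDP1, seeded 400/well; qHTS titration format.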
Chronic BCR inh = inhibitors of chronic active B-cell receptor signaling; Potency, µM (highest dose often 46.1 µM), usual class: inhibitors; hit rate 0.05% among 340,000; ABC-DLBCL IkBa-CBG/CBR reporter, luminescence ratio, 4 h; active means well fitted inhibition curve with a large enough effect in the signal ratio, with a control signal flat, not every such curve was filed as active; inconclusive means small, poorly fitted or top-dose-only effect, or effect the other way, or a change in a side signal; the % refers to the signal ratio
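TMD8 human ABC-DLBCL cells with doxycycline-inducible IκBα–green luciferase fusion and unfused red luciferase, in 0.5% FBS medium; compounds up to 46 uM, 4 h at 37C. Green/red luminescence ratio, filter-overlap corrected, fitted to concentration-response curves.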
TDP1 cell noCPT = qHTS for Inhibitors of human tyrosyl-DNA phosphodiesterase 1 (TDP1): qHTS in cells in absence of CPT | DT40 Tdp1-/- hTDP1 cells, no CPT, ATP luminescence, 48 h | Potency, µM (series often up to 46.2 µM), actives largely listed as inhibitors | hit rate 15% among 420,000 | AID 686978, 2013; further: nearly all actives have a fitted effect of over 55% in size
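Growth of hTDP1-complemented DT40 Tdp1-knockout cells is measured by ATP luminescence after at least 48 hr compound exposure at 37 °C, with DMSO substituting for the 20 nM CPT used in the parallel screen.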
MCF10A rerep = inducers of DNA re-replication in MCF 10A breast cells; MCF 10A DNA re-replication, Hoechst nuclear intensity, 48 h; Potency, µM (top dose mostly 46.1 µM), hits mostly activators; hit rate 2.9% among 350,000; further: nearly all actives have a fitted effect of over 50% in size
SW480 rereplic = inducers of DNA re-replication in SW480 colon cancer cells; Potency, µM (series often up to 46.1 µM), hits mostly activators; hit rate 1.8% among 340,000; SW480 DNA re-replication, Hoechst DNA content imaging, 48 h; further: nearly all actives have a fitted effect of over 55% in size
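Image-based DNA-content assay: after two days of treatment, nuclei were labelled with the DNA dye Hoechst and imaged, and hits were compounds raising the count of nuclei showing high fluorescence intensity.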
Large screens that a line does not name were inactive. A selection: hits, their analogues and other compounds. The true share with any hit is near 19%. Unless noted, the call rests on the fitted dose curve; in most records, active means well fitted curve in the direction sought with a large enough effect; inconclusive means small, poorly fitted or top-dose-only effect, or another doubt; inactive means no such curve, though single readings can be large; an effect the other way counts as inactive or inconclusive.

CCC(=O)Nc1ccc(SC#N)cc1C	IL-1B inflam inh -101, DT40 TDP1 CPT 6.5µM, Chronic BCR inh inconclusive, TDP1 cell noCPT 5µM, MCF10A rerep inconclusive
O=C(OCC(=O)N1CCCCC1)c1cccc(NS(=O)(=O)c2ccccc2)c1	Chronic BCR inh inconclusive
COC(=O)[C@@]12C[C@@H](CC(=O)N3CCN(C(=O)C4CC4)CC3)C(=O)N(Cc3ccco3)C1=CCC(C)(C)C2	DT40 TDP1 CPT inconclusive, TDP1 cell noCPT inconclusive (no result: Chronic BCR inh, MCF10A rerep, SW480 rereplic)
COc1ccccc1NC(=S)NCCc1ccccc1	Chronic BCR inh inconclusive, TDP1 cell noCPT 21µM
CN(C(=O)c1cccc(NC(=O)Cc2ccc(NC(=O)C3CCCN(C(=O)CCc4ccccc4)C3)cc2)c1)C1CCCC1 (configuration not stated)	DT40 TDP1 CPT inconclusive, TDP1 cell noCPT 16µM, MCF10A rerep inconclusive (no result: Chronic BCR inh)
COc1ccc(C(=O)Nc2cc(OC)cc(OC)c2)cc1	IL-1B inflam inh inconclusive, DT40 TDP1 CPT inconclusive, Chronic BCR inh inconclusive, TDP1 cell noCPT inconclusive
COc1ccccc1-c1cn(CC[C@H]2CC[C@@H](NS(=O)(=O)c3ccccc3C)[C@@H](CO)O2)nn1	DT40 TDP1 CPT inconclusive, TDP1 cell noCPT inconclusive (no result: Chronic BCR inh, MCF10A rerep, SW480 rereplic)
COc1ccc(CCNC(=O)c2cc(S(=O)(=O)N(C)c3ccccc3)ccc2Cl)cc1	DT40 TDP1 CPT 18.4µM, Chronic BCR inh inconclusive, TDP1 cell noCPT 7.31µM
O=C(NCc1ccccc1F)c1sc2ncccc2c1-n1cccc1	DT40 TDP1 CPT 23µM, TDP1 cell noCPT inconclusive (no result: IL-1B inflam inh, Chronic BCR inh, MCF10A rerep, SW480 rereplic)
CCCCNc1ccc(C(F)(F)F)cc1S(=O)(=O)NCCc1ccc(F)cc1	IL-1B inflam inh -63.3, DT40 TDP1 CPT 18.4µM, TDP1 cell noCPT 6.51µM, MCF10A rerep inconclusive
Fc1ccccc1N1CCN(c2c3c(nc4nncn24)CCC3)CC1	DT40 TDP1 CPT inconclusive, TDP1 cell noCPT 20.6µM (no result: IL-1B inflam inh, Chronic BCR inh, MCF10A rerep, SW480 rereplic)
CC(C)Cc1ccc(CN2CCCC(NC(=O)CCCN3CCCC3=O)C2)cc1 (configuration not stated)	DT40 TDP1 CPT inconclusive, TDP1 cell noCPT 21µM
Cc1cccc(N2C(=O)CSC23C(=O)N(Cc2cccc(C(F)(F)F)c2)c2ccccc23)c1 (configuration not stated)	DT40 TDP1 CPT 18µM, TDP1 cell noCPT 16µM (no result: IL-1B inflam inh, Chronic BCR inh, MCF10A rerep, SW480 rereplic)
COc1ccc(-c2ccc(=O)n(CC(=O)NCC3COCCO3)n2)cc1 (configuration not stated)	SW480 rereplic inconclusive
COc1ccccc1C(=O)COC(=O)c1ccc(N(C)C)cc1	DT40 TDP1 CPT inconclusive, Chronic BCR inh inconclusive, TDP1 cell noCPT 18µM
CC1(C(=O)NCc2ccc(C(F)(F)F)cc2)CCN1Cc1ccccc1OC(F)F (configuration not stated)	DT40 TDP1 CPT inconclusive, TDP1 cell noCPT 23µM (no result: Chronic BCR inh, MCF10A rerep, SW480 rereplic)
COc1ccc(CCNc2oc(COc3ccccc3F)nc2C#N)cc1OC	DT40 TDP1 CPT inconclusive, TDP1 cell noCPT 26µM
O=C(CSc1ccc(Cl)cc1)Nc1cccc(-c2nnc(-c3ccco3)o2)c1	DT40 TDP1 CPT inconclusive, TDP1 cell noCPT inconclusive (no result: SW480 rereplic)
N#Cc1nc(COc2ccccc2Cl)oc1NCc1ccco1	IL-1B inflam inh inconclusive, DT40 TDP1 CPT inconclusive, TDP1 cell noCPT inconclusive
O=c1c2ccccc2nc(SCc2cccc(F)c2)n1Cc1ccco1	MCF10A rerep inconclusive
COc1ccc(C(=O)C2CCCN(Cc3ccc4nonc4c3)C2)cc1OC (configuration not stated)	Chronic BCR inh inconclusive
Cc1ccc(CN2C(=O)CC(c3ccc(Cl)cc3)c3c(C)nn(-c4nc(C)cc(C)n4)c32)cc1 (configuration not stated)	DT40 TDP1 CPT inconclusive, TDP1 cell noCPT 20.6µM (no result: IL-1B inflam inh, Chronic BCR inh, MCF10A rerep, SW480 rereplic)
COCc1cc(C)nc2c1C(=O)NC(c1ccc(F)cc1)N2Cc1ccccc1 (configuration not stated)	none (no result: IL-1B inflam inh, MCF10A rerep, SW480 rereplic)
